According to PubChem BioAssay (EPA / NIEHS):
Some structures have more than one record in an assay (separate samples or runs), and their calls can disagree. Activity calls are given as the source filed them. The calls were made as follows: active = hit-call score of the fitted dose curve at least 0.9, where 1 is the maximum; inactive = score below 0.9.

Each compound was assayed on Pselectin, SELP (gene 6403) (assay: BSK_4H_Pselectin: BioMAP Diversity Plus: 4H Assay for Pselectin Biomarker Activity (AID 2283026)). Conditions: primary human endothelial cells (HUVEC); actives raise or lower the signal.
Procedure: BSK_4H is a cell-based, multiplexed-readout assay that uses umbilical vein endothelium, a human vascular primary cell, with measurements taken at 24 hours after chemical dosing in a 96-well plate.BSK_4H_Pselectin is an assay component measured in the BSK_4H assay. It measures P-Selectin antibody related to regulation of gene expression using ELISA technology.Data from the assay component BSK_4H_Pselectin was analyzed into 1 assay endpoint. This assay endpoint, BSK_4H_Pselectin, was analyzed with bidirectional fitting relative to DMSO as the negative control and baseline of activity. Using a type of binding reporter, gain or loss-of-signal activity can be used to understand changes in the signaling as they relate to the gene SELP. Furthermore, this assay endpoint can be referred to as a primary readout, because this assay has produced multiple assay endpoints where this one serves a signaling function. To generalize the intended target to other relatable targets, this assay endpoint is annotated to the cell adhesion molecules intended target family, where the subfamily is selectins.
The levels of cell surface (or secreted, indicated by the prefix "s") biomarker endpoints were measured by ELISA. Overt cytotoxicity to cells in confluent adherent cultures (all systems other than the BT system) was assessed by measuring total protein levels using sulforhodamine B (SRB) staining in parallel cultures at the time of biomarker measurements, indicated as SRB endpoints. For proliferation assays for adherent cell types, individual cell types are cultured at sub-confluence and relative cell numbers quantified by SRB staining at time points optimized for each system (48 h: 3C and CASM3C systems; 72 h: BT and HDF3CGF systems; 96 h: SAg system). SRB was performed by staining cells with 0.1% SRB after fixation with 10% TCA and reading wells at 560 nm.Viability and proliferation of PBMC (T cells) was quantified by Alamar Blue reduction for the SAg and BT systems. For PBMC viability (referred to as PBMC Cytotoxicity within the assay endpoint names), cells were plated (75,000/well in a 96-well plate) and then chemical samples added for 1 h before addition of activators, SEB and TSST-1 (20 ng/mL final concentration each). Cells were incubated for 90 h. Then, Alamar Blue (20 uL/well) (Invitrogen, Cat DAL1100) was added for 6 h, and the plates were read with a fluorescence microplate reader at 546/580 nm (excitation/emission). For PBMC proliferation, cells were plated and activated as above but incubated for only 16 h prior to addition of Alamar Blue. Plates were read after 6 h.
With `CCCCC(C#N)(Cn1cncn1)c1ccc(Cl)cc1` (stereo not given) the outcome was “inactive”.
For `COP(=S)(OC)SCn1nnc2ccccc2c1=O`, the AC50 was 35.1 µM (active).
For `Cc1nc(N(C)C)nc(OC(=O)N(C)C)c1C`, the outcome was “inactive”.
`CCOP(=O)(OCC)Oc1nc(Cl)c(Cl)cc1Cl` was tested, and the AC50 was 18.5 µM (active).
With `CO/N=C(/C1=NOCCO1)c1ccccc1Oc1ncnc(Oc2ccccc2Cl)c1F` the outcome was “inactive”.
With `CC1(C)CCC(=Cc2ccc(Cl)cc2)C1(O)Cn1cncn1` (stereo not given) the outcome was “inactive”.
`O=C(O)c1c(Cl)ccc2cc(Cl)cnc12` was tested, and the outcome was “inactive”.
With `CSC(=O)c1c(C(F)F)nc(C(F)(F)F)c(C(=O)SC)c1CC(C)C` the AC50 was 15 µM (active).
`COCC(=O)N(c1c(C)cccc1C)C(C)C(=O)OC` (stereo not given) was tested, and the outcome was “inactive”.
With `Clc1cccc(C(Cl)(Cl)Cl)n1` the outcome was “inactive”.
With `CCOP(=S)(OCC)Oc1nc(Cl)n(C(C)C)n1` the outcome was “inactive”.
With `CCOc1nc(F)cc2nc(S(=O)(=O)Nc3c(Cl)cccc3Cl)nn12` the outcome was “inactive”.
`OC(c1ccc(Cl)cc1)(c1ccc(Cl)cc1)C(Cl)(Cl)Cl` was tested, and the AC50 was 17.3 µM (active).
With `CC1(C)C(C(=O)OC(C#N)c2cccc(Oc3ccccc3)c2)C1(C)C` (stereo not given) the AC50 was 12.9 µM (active).
In the case of `CN=C=S`, the outcome is reported as “inactive”.
For `COCC(C)N(C(=O)CCl)c1c(C)csc1C` (stereo not given), the outcome was “inactive” and the AC50 was 14.6 µM (active).
`CCC(C)n1c(=O)[nH]c(C)c(Br)c1=O` (stereo not given) was tested, and the outcome was “inactive”.
For `Cc1cc(C)nc(Nc2ccccc2)n1`, the outcome was “inactive”.
With `Nc1cnn(-c2ccccc2)c(=O)c1Cl` the outcome was “inactive”.
With `CC(C)NC(=O)N1CC(=O)N(c2cc(Cl)cc(Cl)c2)C1=O` the outcome was “inactive”.
With `COc1cc(Cl)c(OC)cc1Cl` the outcome was “inactive”.
In the case of `CC(C)(C)C(=O)C(Oc1ccc(Cl)cc1)n1cncn1` (stereo not given), the outcome is reported as “inactive”.
`Nc1c(Cl)c(F)nc(OCC(=O)O)c1Cl` was tested, and the outcome was “inactive”.
In the case of `CCCCC(O)(Cn1cncn1)c1ccc(Cl)cc1Cl` (stereo not given), the outcome is reported as “inactive”.
For `COC(=O)N(C(=O)N1CO[C@@]2(C(=O)OC)Cc3cc(Cl)ccc3C2=N1)c1ccc(OC(F)(F)F)cc1`, the AC50 was 5.19 µM (active).
With `COC(=O)NS(=O)(=O)c1ccc(N)cc1` the outcome was “inactive”.
With `CC1(C)C(C=C(Cl)Cl)C1C(=O)OC(C#N)c1cccc(Oc2ccccc2)c1` (stereo not given) the outcome was “inactive”.
For `Cc1ccc(N=CN(C)C=Nc2ccc(C)cc2C)c(C)c1`, the AC50 was 30 µM (active).
With `N#Cc1c[nH]cc1-c1cccc2c1OC(F)(F)O2` the AC50 was 11.7 µM (active).
In the case of `Cn1c(-c2ccccc2)cc(-c2ccccc2)[n+]1C`, the outcome is reported as “inactive”.
For `CC(C)Nc1nc(Cl)nc(NC(C)C)n1`, the outcome was “inactive”.
`CC1(C)CON(Cc2ccccc2Cl)C1=O` was tested, and the outcome was “inactive”.
`CCCC(=NOCC)C1=C(O)CC(CC(C)SCC)CC1=O` (stereo not given) was tested, and the outcome was “inactive”.
In the case of `CC(C)C1(C)N=C(c2ncccc2C(=O)O)NC1=O` (stereo not given), the outcome is reported as “inactive”.
In the case of `CNC(=O)N(C)c1nnc(C(C)(C)C)s1`, the outcome is reported as “inactive”.
In the case of `COc1ccc(-c2ccccc2)cc1NNC(=O)OC(C)C`, the outcome is reported as “inactive”.
For `CCOC(=O)C(C)OC(=O)c1cc(Oc2ccc(C(F)(F)F)cc2Cl)ccc1[N+](=O)[O-]` (stereo not given), the outcome was “inactive”.
With `Clc1nc(Cl)nc(Nc2ccccc2Cl)n1` the outcome was “inactive”.
`CCOc1cc(C(C)(C)C)ccc1C1COC(c2c(F)cccc2F)=N1` (stereo not given) was tested, and the AC50 was 22.2 µM (active).
